Results filed as inconclusive are left out. Active and inactive are the calls of the source. Unless noted, calls follow the shape of the dose curve; as a rule, active = well fitted curve in the direction sought with a large enough effect in the repeat runs; inconclusive = weak or mixed curves; inactive = no such curve, though single readings can be large; an effect the other way counts as inactive or inconclusive.
Legend:
[1] = qHTS assay to identify small molecule agonists of the TGF-beta/Smad signaling pathway - cell viability counter screen (AID 1346829); also: top concentration of the series differs between compounds; nearly all actives have a fitted effect of over 45% in size
Method in brief: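 SBE-bla HEK 293T cells plated overnight, compound exposure 5 hr at 37 C. Viability read in the same wells by CellTiter-Glo luminescence after 30 min at room temperature, following the beta-lactamase read.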

[2] = qHTS assay to identify small molecule agonists of the TGF-beta/Smad signaling pathway (AID 1346859; active = well fitted activation curve with a large enough effect in the signal ratio in the repeat runs, not every such curve was filed as active; the % refers to the signal ratio; also: series mostly up to about 77 µM)
Method in brief: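 Reporter line: HEK 293T with stably integrated SBE-controlled beta-lactamase. Compound exposure lasts 5 hr at 37 C and 5% CO2; substrate loading follows for 2 hr at room temperature, with emission read at 460 and 530 nm.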

[3] = target: Thyrotropin-releasing hormone receptor (Homo sapiens) (UniProt P34981); assay: qHTS assay to identify small molecule antagonists of the thyrotropin-releasing hormone receptor (TRHR) signaling pathway (AID 1346877; active = well fitted inhibition curve with a large enough effect in the repeat runs, not every such curve was filed as active; also: series mostly up to about 51 µM)
Method in brief: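 Overnight-plated (18 h, 37 °C) HEK293 cells expressing TRHR were dye-loaded 2 h, treated with compound, then stimulated with TRH at 1 nM final. Fluorescence intensity was captured every second for 3 min.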

[4] = target: Thyrotropin-releasing hormone receptor (Homo sapiens) (UniProt P34981); assay: qHTS assay to identify small molecule agonists of the thyrotropin-releasing hormone receptor (TRHR) signaling pathway (AID 1346891; calls by dose curve;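 also: HEK293 cells expressing TRHR with calcium dye readout; series mostly up to about 58 µM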)
Method in brief: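 Cells: TRHR-Hek293, seeded and incubated 18 h. Dye loading: 2 h at 37 °C. Compound added from DMSO stock by pin tool. Read-out: kinetic calcium fluorescence over 3 min.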

[5] = Human pregnane X receptor (PXR) small molecule agonists, qHTS cell viability counter screen (AID 1346977); also: nearly all actives have a fitted effect of over 50% in size
Method in brief: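 Cytotoxicity counter screen run in the same wells as the PXR luciferase assay, using PXR-Luc HepG2 cells in charcoal-stripped serum medium. Viability: CellTiter-Fluor fluorescence after 24hr compound treatment.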

[6] = Caspase-3/7 induction in HepG2 cells by small molecules, qHTS assay (AID 1346978); also: nearly all actives have a fitted effect of over 15% in size
Method in brief: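 Wild-type HepG2 cells, 2,000/well, settled 5 hr at 37 C and 5% CO2, then compound-treated for 17 hr; caspase-3/7 activity read by luminescent Caspase-Glo 3/7 after 30 min at room temperature.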

[7] = Caspase-3/7 induction in CHO-K1 cells by small molecules, qHTS cell viability counter screen (AID 1346979); also: nearly all actives have a fitted effect of over 35% in size
Method in brief: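 Cytotoxicity counter screen run in parallel with the caspase-3/7 assay: CHO-K1 cells, 16hr compound treatment at 37C, then CellTiter-Fluor for 1hr before fluorescence reading.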

[8] = Caspase-3/7 induction in CHO-K1 cells by small molecules, qHTS assay (AID 1346980); also: nearly all actives have a fitted effect of over 15% in size
Method in brief: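 Wild-type CHO-K1 cells exposed to compounds for 17hr at 37 C, 5% CO2. Caspase-3/7 activity then measured by Caspase-Glo 3/7 luminescence after 30min at room temperature.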

[9] = Caspase-3/7 induction in HepG2 cells by small molecules, qHTS cell viability counter screen (AID 1346981); also: series mostly up to about 92 µM; nearly all actives have a fitted effect of over 30% in size
Method in brief: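 Treatment of HepG2 cells with DMSO-delivered compounds ran 16 hr at 37 C following a 5-hr pre-incubation of 2,000 cells/well. CellTiter-Fluor fluorescence, read after 1 hr, served as the viability measure in a qHTS format.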

[10] = target: Nuclear receptor subfamily 1 group I member 2 (Homo sapiens) (UniProt O75469); assay: Human pregnane X receptor (PXR) small molecule agonists, qHTS assay (AID 1346982); also: nearly all actives have a fitted effect of over 35% in size; also: potency is read from the fitted curve at half-maximal effect
Method in brief: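 Stable HepG2 line reporting PXR-mediated CYP3A4 expression via luciferase. Treatment: 24 hr with compounds in DMSO at 37 C. Detection: ONE-Glo luminescence.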

[11] = target: Cytochrome P450 2D6 (Homo sapiens) (UniProt P10635); assay: Cytochrome P450 Family 2 Subfamily D Member 6 (CYP2D6) small molecule antagonists: luciferase reporter qHTS assay (AID 1671196); also: nearly all actives have a fitted effect of over 50% in size; also: potency is read from the fitted curve at half-maximal effect
Method in brief: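 Chemicals tested for interference with CYP2D6 activity; proluciferin substrate, NADPH regeneration, 1 h at room temperature, luminescent detection.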

[12] = target: Cytochrome P450 2C19 (Homo sapiens) (UniProt P33261); assay: Cytochrome P450 Family 2 Subfamily C Member 19 (CYP2C19) small molecule antagonists: luciferase reporter qHTS assay (AID 1671197); also: nearly all actives have a fitted effect of over 65% in size; also: potency is read from the fitted curve at half-maximal effect
Method in brief: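 P450-Glo CYP2C19 system: enzyme-substrate mix with compound 10 min at room temperature, then NADPH regeneration solution, 1 h at 37C. Proluciferin-to-luciferin conversion detected by luminescence after 20 min with detection reagent; ketoconazole as positive control.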

[13] = target: Cytochrome P450 2C9 (Homo sapiens) (UniProt P11712); assay: Cytochrome P450 Family 2 Subfamily C Member 9 (CYP2C9) small molecule antagonists: luciferase reporter qHTS assay (AID 1671198); also: nearly all actives have a fitted effect of over 50% in size; also: potency is read from the fitted curve at half-maximal effect
Method in brief: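 P450-Glo proluciferin substrate with CYP2C9 enzyme; 10 min RT preincubation, then NADPH regeneration 1 h at 37C; luciferin detection reagent 20 min RT, luminescence in relative luminescence units.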

[14] = target: Cytochrome P450 1A2 (Homo sapiens) (UniProt P05177); assay: Cytochrome P450 Family 1 Subfamily A Member 2 (CYP1A2) small molecule antagonists: luciferase reporter qHTS assay (AID 1671199); also: nearly all actives have a fitted effect of over 50% in size; also: potency is read from the fitted curve at half-maximal effect
Method in brief: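 Read-out is luminescence from luciferin detection reagent (20 min) proportional to CYP1A2 activity; compounds in DMSO preincubated 10 min with enzyme and proluciferin substrate, then NADPH regeneration solution, 1 h, room temperature.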

[15] = target: Voltage-gated inwardly rectifying potassium channel KCNH2 (Homo sapiens) (UniProt Q12809); assay: Human Ether-a-go-go-Related Gene (hERG) channel small molecule antagonists: fluorescence cell-based qHTS assay (AID 1671200); also: nearly all actives have a fitted effect of over 50% in size; also: potency is read from the fitted curve at half-maximal effect
Method in brief: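 Fluorescence at 540 nm emission (480 nm excitation) was recorded kinetically for 2 min at 1-second intervals once the thallium-containing stimulus reached cells previously loaded with FluxOR II dye.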

[16] = target: Cytochrome P450 3A4 (Homo sapiens) (UniProt P08684); assay: Cytochrome P450 Family 3 Subfamily A Member 4 (CYP3A4) small molecule antagonists: luciferase reporter qHTS assay (AID 1671201)
Method in brief: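 qHTS, 1536-well. CYP3A4 + proluciferin substrate, cpd 10 min RT → NADPH regen 1 h RT → detection reagent 20 min → luminescence (RLU). Ketoconazole positive control.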

[17] = target: Nuclear receptor subfamily 1 group I member 2 (Homo sapiens) (UniProt O75469); assay: CYP3A4 induction through human pregnane X receptor (PXR) by small molecules, qHTS assay (AID 1346984); also: nearly all actives have a fitted effect of over 40% in size
Method in brief: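 After 24 h at 37C with compound, DPX-2 cells (HepG2, co-transfected PXR response element and CYP3A4 promoter-luciferase) got 3uM final P450-Glo Luciferin-IPA for 3 h; One-Glo luminescence followed.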

[18] = target: Nuclear receptor subfamily 1 group I member 2 (Homo sapiens) (UniProt O75469); assay: Human pregnane X receptor (PXR) activation by small molecules, qHTS assay (AID 1346985); also: nearly all actives have a fitted effect of over 40% in size
Method in brief: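 DPX-2 cells (HepG2 co-transfected with a PXR response element and a CYP3A4-promoter luciferase construct) were seeded at 2,000 per well, rested 5 hr at 37C, then exposed to DMSO-dissolved compounds for 24 hr. Activation was read as luciferase luminescence.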

Measured: Potency

Chain of Nuclear receptor subfamily 1 group I member 2 (Homo sapiens) (O75469 whole entry, looked up): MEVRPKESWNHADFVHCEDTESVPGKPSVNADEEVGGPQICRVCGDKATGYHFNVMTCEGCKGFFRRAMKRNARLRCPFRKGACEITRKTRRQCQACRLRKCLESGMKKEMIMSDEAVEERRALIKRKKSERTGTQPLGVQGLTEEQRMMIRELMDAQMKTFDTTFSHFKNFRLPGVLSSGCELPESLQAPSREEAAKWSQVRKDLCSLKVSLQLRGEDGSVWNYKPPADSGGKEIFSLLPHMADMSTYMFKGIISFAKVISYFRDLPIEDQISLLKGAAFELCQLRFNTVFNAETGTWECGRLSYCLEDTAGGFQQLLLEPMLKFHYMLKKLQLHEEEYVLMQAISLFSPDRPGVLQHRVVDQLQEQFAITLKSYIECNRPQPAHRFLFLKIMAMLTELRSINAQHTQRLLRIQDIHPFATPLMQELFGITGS
Chain of Thyrotropin-releasing hormone receptor (Homo sapiens) (P34981 whole entry, looked up): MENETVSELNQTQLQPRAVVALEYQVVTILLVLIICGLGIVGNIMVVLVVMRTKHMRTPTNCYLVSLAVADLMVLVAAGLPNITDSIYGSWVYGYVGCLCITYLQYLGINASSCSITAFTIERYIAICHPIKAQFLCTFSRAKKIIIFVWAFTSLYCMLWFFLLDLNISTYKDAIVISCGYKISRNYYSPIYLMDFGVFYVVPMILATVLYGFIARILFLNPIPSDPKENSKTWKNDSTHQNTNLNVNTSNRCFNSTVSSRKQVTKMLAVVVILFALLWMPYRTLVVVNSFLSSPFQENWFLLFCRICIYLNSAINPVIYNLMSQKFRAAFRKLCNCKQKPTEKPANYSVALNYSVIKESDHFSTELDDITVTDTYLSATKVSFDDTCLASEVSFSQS
Chain of Voltage-gated inwardly rectifying potassium channel KCNH2 (Homo sapiens) (Q12809 whole entry, looked up): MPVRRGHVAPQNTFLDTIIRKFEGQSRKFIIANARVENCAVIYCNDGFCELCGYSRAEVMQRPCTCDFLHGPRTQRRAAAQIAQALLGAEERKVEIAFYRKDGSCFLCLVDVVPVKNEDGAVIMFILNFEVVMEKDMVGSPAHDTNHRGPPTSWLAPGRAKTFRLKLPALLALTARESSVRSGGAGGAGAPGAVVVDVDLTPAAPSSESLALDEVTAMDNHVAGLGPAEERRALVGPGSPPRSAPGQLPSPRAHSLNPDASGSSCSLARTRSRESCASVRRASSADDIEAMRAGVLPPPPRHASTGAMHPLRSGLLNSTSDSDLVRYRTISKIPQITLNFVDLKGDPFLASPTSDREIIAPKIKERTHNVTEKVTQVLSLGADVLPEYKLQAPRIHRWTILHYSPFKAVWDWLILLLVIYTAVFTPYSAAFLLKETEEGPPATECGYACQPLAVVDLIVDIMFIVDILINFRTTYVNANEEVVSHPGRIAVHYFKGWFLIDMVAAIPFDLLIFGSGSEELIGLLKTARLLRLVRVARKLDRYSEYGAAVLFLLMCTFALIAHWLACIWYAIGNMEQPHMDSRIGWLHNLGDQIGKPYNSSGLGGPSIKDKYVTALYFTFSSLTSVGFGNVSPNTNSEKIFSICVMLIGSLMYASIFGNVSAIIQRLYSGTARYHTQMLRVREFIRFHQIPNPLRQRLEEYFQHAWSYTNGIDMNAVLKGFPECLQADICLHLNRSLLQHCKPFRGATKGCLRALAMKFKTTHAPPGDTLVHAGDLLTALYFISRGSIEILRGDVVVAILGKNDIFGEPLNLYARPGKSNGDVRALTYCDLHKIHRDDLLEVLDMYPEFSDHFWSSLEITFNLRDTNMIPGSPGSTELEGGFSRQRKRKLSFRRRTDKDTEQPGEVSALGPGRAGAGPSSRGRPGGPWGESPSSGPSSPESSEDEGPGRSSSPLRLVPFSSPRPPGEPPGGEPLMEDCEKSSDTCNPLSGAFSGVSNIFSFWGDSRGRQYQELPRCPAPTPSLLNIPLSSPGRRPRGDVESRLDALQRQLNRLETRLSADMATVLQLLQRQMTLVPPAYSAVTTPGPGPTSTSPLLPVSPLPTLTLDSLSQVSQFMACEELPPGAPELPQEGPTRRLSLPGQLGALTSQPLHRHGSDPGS
Chain of Cytochrome P450 3A4 (Homo sapiens) (P08684 whole entry, looked up): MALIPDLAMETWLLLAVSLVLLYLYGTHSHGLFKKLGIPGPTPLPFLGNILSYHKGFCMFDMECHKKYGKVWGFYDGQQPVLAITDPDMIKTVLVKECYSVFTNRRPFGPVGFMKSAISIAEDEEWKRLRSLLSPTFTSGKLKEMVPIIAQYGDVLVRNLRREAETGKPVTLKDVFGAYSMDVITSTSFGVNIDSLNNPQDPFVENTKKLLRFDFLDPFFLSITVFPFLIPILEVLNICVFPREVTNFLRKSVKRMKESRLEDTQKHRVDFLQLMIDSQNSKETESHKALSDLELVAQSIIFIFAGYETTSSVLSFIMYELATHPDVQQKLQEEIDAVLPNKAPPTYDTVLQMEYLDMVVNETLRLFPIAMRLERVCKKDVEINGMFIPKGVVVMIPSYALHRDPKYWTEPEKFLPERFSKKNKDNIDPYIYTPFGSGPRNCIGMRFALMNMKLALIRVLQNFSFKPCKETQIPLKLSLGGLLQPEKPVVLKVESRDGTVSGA
Chain of Cytochrome P450 2C9 (Homo sapiens) (P11712 whole entry, looked up): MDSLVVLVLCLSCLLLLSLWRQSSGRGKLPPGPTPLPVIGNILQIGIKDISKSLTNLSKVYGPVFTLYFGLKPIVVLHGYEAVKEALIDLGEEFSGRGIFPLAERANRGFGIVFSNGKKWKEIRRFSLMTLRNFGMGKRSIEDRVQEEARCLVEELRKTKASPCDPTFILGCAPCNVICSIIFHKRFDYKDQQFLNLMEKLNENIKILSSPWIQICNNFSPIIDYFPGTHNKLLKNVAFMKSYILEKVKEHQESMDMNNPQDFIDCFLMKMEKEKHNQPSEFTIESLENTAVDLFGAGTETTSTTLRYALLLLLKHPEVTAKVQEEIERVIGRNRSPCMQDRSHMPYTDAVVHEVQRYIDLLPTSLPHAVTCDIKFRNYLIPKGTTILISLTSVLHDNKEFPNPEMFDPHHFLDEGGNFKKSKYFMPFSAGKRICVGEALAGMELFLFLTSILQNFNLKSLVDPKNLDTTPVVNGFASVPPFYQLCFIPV
Chain of Cytochrome P450 2D6 (Homo sapiens) (P10635 whole entry, looked up): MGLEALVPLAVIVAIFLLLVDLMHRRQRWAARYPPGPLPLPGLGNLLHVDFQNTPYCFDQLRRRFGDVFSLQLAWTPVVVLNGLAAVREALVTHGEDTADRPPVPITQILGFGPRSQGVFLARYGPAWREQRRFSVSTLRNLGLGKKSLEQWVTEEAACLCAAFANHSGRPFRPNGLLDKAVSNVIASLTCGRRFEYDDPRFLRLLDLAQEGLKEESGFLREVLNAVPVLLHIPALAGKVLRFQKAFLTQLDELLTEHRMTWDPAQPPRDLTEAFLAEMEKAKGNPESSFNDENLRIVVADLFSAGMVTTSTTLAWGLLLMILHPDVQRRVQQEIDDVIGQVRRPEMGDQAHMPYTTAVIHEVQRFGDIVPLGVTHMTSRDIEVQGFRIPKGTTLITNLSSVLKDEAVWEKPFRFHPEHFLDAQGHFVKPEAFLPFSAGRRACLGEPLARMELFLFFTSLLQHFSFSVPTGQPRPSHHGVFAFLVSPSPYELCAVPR
Chain of Cytochrome P450 1A2 (Homo sapiens) (P05177 whole entry, looked up): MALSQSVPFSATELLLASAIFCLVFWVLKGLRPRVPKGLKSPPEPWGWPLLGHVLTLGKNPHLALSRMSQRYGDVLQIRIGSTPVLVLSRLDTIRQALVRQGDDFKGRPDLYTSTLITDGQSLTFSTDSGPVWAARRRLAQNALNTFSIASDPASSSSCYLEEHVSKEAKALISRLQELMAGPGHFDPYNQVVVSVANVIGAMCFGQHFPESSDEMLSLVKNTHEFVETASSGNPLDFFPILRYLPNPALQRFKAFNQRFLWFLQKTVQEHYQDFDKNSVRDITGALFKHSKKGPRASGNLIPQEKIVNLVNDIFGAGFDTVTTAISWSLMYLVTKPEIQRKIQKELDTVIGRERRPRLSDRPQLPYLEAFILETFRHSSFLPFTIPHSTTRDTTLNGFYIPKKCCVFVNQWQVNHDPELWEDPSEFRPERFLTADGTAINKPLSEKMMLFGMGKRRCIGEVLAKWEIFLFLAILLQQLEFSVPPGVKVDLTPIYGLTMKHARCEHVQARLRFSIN
Chain of Cytochrome P450 2C19 (Homo sapiens) (P33261 whole entry, looked up): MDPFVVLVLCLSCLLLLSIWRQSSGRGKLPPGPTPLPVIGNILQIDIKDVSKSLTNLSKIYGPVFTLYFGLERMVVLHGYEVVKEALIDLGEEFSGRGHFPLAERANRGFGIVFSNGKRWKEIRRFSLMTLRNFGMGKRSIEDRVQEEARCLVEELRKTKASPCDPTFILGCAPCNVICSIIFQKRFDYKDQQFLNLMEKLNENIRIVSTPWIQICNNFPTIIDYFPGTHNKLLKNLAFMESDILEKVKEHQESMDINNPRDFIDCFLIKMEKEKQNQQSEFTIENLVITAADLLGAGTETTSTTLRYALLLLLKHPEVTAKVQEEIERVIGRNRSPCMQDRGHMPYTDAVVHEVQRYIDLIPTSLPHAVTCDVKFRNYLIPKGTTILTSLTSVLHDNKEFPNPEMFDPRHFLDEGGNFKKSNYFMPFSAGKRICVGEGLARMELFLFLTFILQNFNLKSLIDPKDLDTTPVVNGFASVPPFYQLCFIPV

CCCCCCC(O)CO (stereo unspecified)
inactive: [1] | [2] | [3] | [4] | [5] | [6] | [7] | [8] | [9] | [10] | [11] | [12] | [13] | [14] | [15] | [16]

C[C@@H](CN1CC(=O)NC(=O)C1)N1CC(=O)NC(=O)C1
inactive: [1] | [2] | [3] | [4] | [5] | [6] | [7] | [8] | [9] | [10] | [17] | [18] | [11] | [12] | [13] | [14] | [15] | [16]

CC(=O)SCC(CC(=O)c1ccc(C)cc1)C(=O)O (stereo unspecified)
inactive: [1] | [2] | [3] | [4] | [5] | [6] | [7] | [8] | [9] | [10] | [11] | [12] | [14] | [15] | [16]
active: [13] 15.5 µM

CCCOc1ccc(C(=O)OCCN(CC)CC)cc1N
inactive: [1] | [2] | [3] | [4] | [5] | [6] | [7] | [8] | [9] | [10] | [12] | [15] | [16]
active: [11] 4.9 µM | [14] 17.4 µM

CC/C=C\CCOC(=O)c1ccccc1
inactive: [1] | [2] | [3] | [4] | [5] | [6] | [7] | [8] | [9] | [10] | [11] | [12] | [13] | [15] | [16]

CO/N=C(\C(=O)O)c1csc(NC(=O)CCl)n1
inactive: [1] | [2] | [3] | [4] | [5] | [6] | [7] | [8] | [9] | [10] | [11] | [12] | [13] | [14] | [15] | [16]

CC(C)OC(=O)C(C(=O)OC(C)C)=C1SC=CS1
inactive: [1] | [2] | [3] | [4] | [5] | [7] | [8] | [9] | [17] | [18] | [11] | [15] | [16]
active: [10] 26.6 µM | [12] 34.7 µM | [14] 13.8 µM

CN(C)c1cc(NC(=O)CNC(C)(C)C)c(O)c2c1C[C@H]1C[C@H]3[C@H](N(C)C)C(=O)C(C(N)=O)=C(O)[C@@]3(O)C(=O)C1=C2O
inactive: [1] | [2] | [3] | [4] | [5] | [6] | [8] | [9] | [10] | [15] | [16]
active: [12] 21.9 µM

O=C1CC2(CCCC2)CC(=O)N1CCNCC1COc2ccccc2O1 (stereo unspecified)
active: [10] 13.3 µM | [11] 0.309 µM | [15] 19 µM
inactive: [1] | [2] | [3] | [4] | [5] | [7] | [8] | [9] | [12] | [13]

C=CCn1cc[n+](C)c1
inactive: [1] | [2] | [3] | [4] | [5] | [6] | [7] | [8] | [9] | [10] | [12] | [13] | [15] | [16]

C=COCCCCO
inactive: [1] | [2] | [3] | [4] | [5] | [6] | [7] | [8] | [9] | [11] | [12] | [15] | [16]

CCCCCCCCCCCC(C)=O
inactive: [1] | [2] | [3] | [4] | [5] | [6] | [8] | [9] | [10] | [11] | [12] | [13] | [14] | [15] | [16]

CN(C)CCc1c[nH]c2ccc(C[C@H]3COC(=O)N3)cc12
inactive: [1] | [2] | [3] | [4] | [5] | [6] | [8] | [9] | [10] | [17] | [18] | [12] | [13] | [14] | [15] | [16]

CCCC(=O)OC
inactive: [1] | [2] | [3] | [4] | [5] | [6] | [8] | [9] | [10] | [11] | [12] | [13] | [14] | [15] | [16]

CCCCCCC(=O)c1ccccc1
inactive: [1] | [2] | [3] | [4] | [5] | [6] | [8] | [9] | [10] | [11] | [12] | [13] | [15] | [16]
active: [14] 50.2 µM

COc1cnc(NS(=O)(=O)c2ccc(N)cc2)nc1
inactive: [1] | [2] | [3] | [4] | [5] | [6] | [8] | [9] | [10] | [17] | [18] | [11] | [13] | [14] | [15] | [16]

CC(=O)Oc1ccc(C(C)=O)cc1
active: [14] 33 µM
inactive: [1] | [2] | [3] | [4] | [5] | [6] | [7] | [8] | [9] | [10] | [11] | [13] | [15] | [16]

— PubChem BioAssay (Tox21)
